# Experimental data as given in PubChem BioAssay (Tox21).
# Results filed as inconclusive are left out. Activity calls are given as the source filed them. Calls come from the whole dose curve; as a rule, active = well fitted activation curve with a large enough effect in the repeat runs; inconclusive = weak or mixed curves; inactive = no such curve, though single readings can be large or run the other way.
# Assay: qHTS assay for small molecules that induce genotoxicity in human embryonic kidney cells expressing luciferase-tagged ATAD5 (AID 651632); note: nearly all actives have a fitted effect of over 15% in size
# Details: HEK293T ATAD5-luciferase induction, 16 h; series mostly up to 83.3 µM; activation: at the top concentration
# In short: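 Genotoxicity read-out via ATAD5-luciferase: HEK293T cells, 16 hr compound incubation at 37C, Amplite detection.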
# % is set by controls: 0 for no effect and ±100 for the full control effect.
row,Compound,activation
1,CC(=O)OC(C)(C)C,0.718% (inactive)
2,CC(C)(O)c1ccccc1,1.17% (inactive)
3,OCC(CO)(CO)COCC(CO)(CO)CO,1.01% (inactive)
4,C[C@H](O)C(=O)Nc1c(I)c(C(=O)NC(CO)CO)c(I)c(C(=O)NC(CO)CO)c1I,-2.39% [at 39.1 µM] (inactive)
5,CSc1ccc(C=O)cc1,-3.72% (inactive)
6,NCC[C@H](O)C(=O)N[C@@H]1C[C@H](N)[C@@H](O[C@H]2O[C@H](CN)[C@@H](O)[C@H](O)[C@H]2O)[C@H](O)[C@H]1O[C@H]1O[C@H](CO)[C@@H](O)[C@H](N)[C@H]1O,-2.33% (inactive)
7,CCN1CCN(c2cc3c(cc2F)c(=O)c(C(=O)O)cn3C2CC2)CC1,4.38% (inactive)
8,CCCCCCCCCCCCCCC,2.05% (inactive)
9,C/C=C1\C(=O)C[C@H]2[C@@H]3CCC4=CC(=O)CC[C@]4(C)[C@H]3CC[C@]12C,-7.3% (inactive)
10,c1cc(CN2CCCCC2)cc(OCCCNc2nc3ccccc3s2)c1,-6.42% (inactive)
11,CC(C)(C)N(CCO)CCO,1.46% [at 95.3 µM] (inactive)
12,COc1cc(C)cc(O)c1,1.26% (inactive)
13,COc1ccc(NC(C)=O)cc1,4.33% [at 95.3 µM] (inactive)
14,CC(=O)c1ccc(C)cc1,-1.75% (inactive)
15,COC(C(=O)O)c1ccccc1 (stereo not drawn),0.772% (inactive)
16,COc1ccc(COC=O)cc1,-1.3% (inactive)
17,CCCCC=O,1.76% (inactive)
18,C#CC(O)CCCCC (stereo not drawn),3.59% [at 95.3 µM] (inactive)
19,COc1cc(CCC(C)=O)ccc1O,0.978% (inactive)
20,NC(N)=NS(=O)(=O)c1ccc(N)cc1,-2.02% [at 39.1 µM] (inactive)
21,NC(=O)c1ncn([C@@H]2O[C@H](CO)[C@@H](O)[C@H]2O)c1O,-2.97% (inactive)
22,NC(=S)Nc1cccc2ccccc12,1.78% [at 8.08 µM] (inactive)
23,CC(=O)NC(Cc1ccccc1)C(=O)O (stereo not drawn),-1.52% (inactive)
